Measurements as given in PMC7862700, “An all-to-all approach to the identification of sequence-specific readers for epigenetic DNA modifications on cytosine”.

Columns and labels:
Assay in all cases: DAPPL (digital affinity profiling via proximity ligation, sequencing); 10 mM Tris-HCl pH 7.5, 50 mM NaCl, 1 mM DTT, 4% glycerol, room temperature, 30 min; GST-TFs on glutathione beads, 16-mer random dsDNA library, 0.1% formaldehyde crosslink after washing; high values mean tight binding
[1] = molecular target: T1, FEV (Homo sapiens, UniProt Q99581 1-238); settings: protein: recombinant; tags: N-terminal GST; dsDNA, one strand shown
T1 sequence: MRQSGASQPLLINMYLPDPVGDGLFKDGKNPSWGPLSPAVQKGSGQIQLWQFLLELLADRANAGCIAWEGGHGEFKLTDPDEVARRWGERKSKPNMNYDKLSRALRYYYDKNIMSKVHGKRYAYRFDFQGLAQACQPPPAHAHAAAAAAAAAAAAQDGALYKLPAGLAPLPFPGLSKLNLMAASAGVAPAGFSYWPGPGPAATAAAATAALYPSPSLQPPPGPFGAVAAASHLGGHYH
Method in brief: (§1)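 A tag-only sample was pooled with DNA-barcoded human transcription factors that had been expressed in yeast as GST fusions and captured on glutathione beads. The pools were incubated for 30 min at room temperature with 200 nmole of a random double-stranded 16-mer DNA library in Tris/NaCl/DTT/glycerol buffer, then washed, crosslinked with 0.1% formaldehyde, proximity-ligated (BsaI/T4 ligase, 1 h, 37 °C), PCR-amplified and sequenced on an Illumina NextSeq500. Binding signal is each hexamer's read frequency for a factor divided by its frequency for the tag-only sample.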

[2] = molecular target: ETV5 (Homo sapiens, UniProt P41161 1-510); settings: protein: recombinant; tags: N-terminal GST; dsDNA, one strand shown
ETV5, sequence (P41161 whole entry): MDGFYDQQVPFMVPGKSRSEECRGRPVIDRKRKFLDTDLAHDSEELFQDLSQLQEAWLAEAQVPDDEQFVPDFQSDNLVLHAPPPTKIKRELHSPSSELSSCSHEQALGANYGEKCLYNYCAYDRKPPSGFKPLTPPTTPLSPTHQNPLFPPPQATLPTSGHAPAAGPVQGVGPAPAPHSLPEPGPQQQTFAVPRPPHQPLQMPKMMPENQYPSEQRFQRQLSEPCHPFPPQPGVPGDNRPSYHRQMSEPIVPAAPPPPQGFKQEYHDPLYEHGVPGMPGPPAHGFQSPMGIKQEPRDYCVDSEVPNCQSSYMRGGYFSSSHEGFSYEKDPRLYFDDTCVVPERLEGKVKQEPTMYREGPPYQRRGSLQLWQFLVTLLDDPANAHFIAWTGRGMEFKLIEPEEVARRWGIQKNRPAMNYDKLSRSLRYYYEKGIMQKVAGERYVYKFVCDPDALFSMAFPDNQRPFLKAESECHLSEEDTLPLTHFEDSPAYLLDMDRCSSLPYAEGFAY
Method in brief: as §1

[3] = molecular target: HSF1 (Homo sapiens, UniProt Q00613 1-529); settings: protein: recombinant; tags: N-terminal GST; chain copies: 3; dsDNA, one strand shown
HSF1, sequence (Q00613 whole entry): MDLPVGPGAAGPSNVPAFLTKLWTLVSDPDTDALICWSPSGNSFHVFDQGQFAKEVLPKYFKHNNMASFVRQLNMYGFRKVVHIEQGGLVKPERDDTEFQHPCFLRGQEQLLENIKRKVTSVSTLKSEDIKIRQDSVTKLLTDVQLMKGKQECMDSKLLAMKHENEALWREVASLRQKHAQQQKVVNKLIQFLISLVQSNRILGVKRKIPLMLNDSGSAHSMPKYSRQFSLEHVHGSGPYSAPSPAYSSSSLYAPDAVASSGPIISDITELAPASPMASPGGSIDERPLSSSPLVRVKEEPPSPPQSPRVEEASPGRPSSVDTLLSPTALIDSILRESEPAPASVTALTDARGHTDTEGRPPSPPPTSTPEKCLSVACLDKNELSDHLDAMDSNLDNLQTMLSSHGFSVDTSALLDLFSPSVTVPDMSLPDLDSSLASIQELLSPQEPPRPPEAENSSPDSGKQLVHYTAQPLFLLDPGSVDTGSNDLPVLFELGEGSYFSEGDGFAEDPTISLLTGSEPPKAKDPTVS
Method in brief: as §1

[4] = molecular target: T2, SPIC (Homo sapiens, UniProt Q8N5J4 1-248); settings: protein: recombinant; tags: N-terminal GST; dsDNA, one strand shown
T2 sequence: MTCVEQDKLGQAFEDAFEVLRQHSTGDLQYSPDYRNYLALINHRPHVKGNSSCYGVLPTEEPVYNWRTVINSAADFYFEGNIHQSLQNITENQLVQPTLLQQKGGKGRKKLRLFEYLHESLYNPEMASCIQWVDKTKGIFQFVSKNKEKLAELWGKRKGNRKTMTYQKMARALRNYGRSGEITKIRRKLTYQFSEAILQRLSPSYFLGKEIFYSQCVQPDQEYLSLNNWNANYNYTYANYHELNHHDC
Method in brief: as §1

[5] = molecular target: ELF4 (Homo sapiens, UniProt Q99607 1-663); settings: protein: recombinant; tags: N-terminal GST; dsDNA, one strand shown
ELF4, sequence (Q99607 whole entry): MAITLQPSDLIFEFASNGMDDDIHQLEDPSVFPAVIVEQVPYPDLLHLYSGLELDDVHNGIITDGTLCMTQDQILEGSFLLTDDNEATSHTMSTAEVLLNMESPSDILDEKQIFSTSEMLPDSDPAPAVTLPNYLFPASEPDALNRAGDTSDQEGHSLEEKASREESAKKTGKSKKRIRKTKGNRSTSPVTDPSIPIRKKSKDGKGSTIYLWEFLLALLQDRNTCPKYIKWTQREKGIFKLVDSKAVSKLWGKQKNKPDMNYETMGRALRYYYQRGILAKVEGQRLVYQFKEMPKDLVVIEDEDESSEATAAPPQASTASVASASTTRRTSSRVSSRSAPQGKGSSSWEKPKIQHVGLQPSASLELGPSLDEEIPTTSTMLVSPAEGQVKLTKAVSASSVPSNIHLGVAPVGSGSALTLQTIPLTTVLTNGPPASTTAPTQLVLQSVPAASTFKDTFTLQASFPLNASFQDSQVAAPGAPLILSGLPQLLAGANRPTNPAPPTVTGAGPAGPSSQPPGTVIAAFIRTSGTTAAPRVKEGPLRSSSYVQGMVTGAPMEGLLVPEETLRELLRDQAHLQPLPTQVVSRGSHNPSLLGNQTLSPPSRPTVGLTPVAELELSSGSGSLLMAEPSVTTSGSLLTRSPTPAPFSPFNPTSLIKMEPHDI
Method in brief: as §1

[6] = molecular target: T3, ELK4 (Homo sapiens, UniProt P28324-2 1-405); settings: protein: recombinant; tags: N-terminal GST; dsDNA, one strand shown
T3 sequence: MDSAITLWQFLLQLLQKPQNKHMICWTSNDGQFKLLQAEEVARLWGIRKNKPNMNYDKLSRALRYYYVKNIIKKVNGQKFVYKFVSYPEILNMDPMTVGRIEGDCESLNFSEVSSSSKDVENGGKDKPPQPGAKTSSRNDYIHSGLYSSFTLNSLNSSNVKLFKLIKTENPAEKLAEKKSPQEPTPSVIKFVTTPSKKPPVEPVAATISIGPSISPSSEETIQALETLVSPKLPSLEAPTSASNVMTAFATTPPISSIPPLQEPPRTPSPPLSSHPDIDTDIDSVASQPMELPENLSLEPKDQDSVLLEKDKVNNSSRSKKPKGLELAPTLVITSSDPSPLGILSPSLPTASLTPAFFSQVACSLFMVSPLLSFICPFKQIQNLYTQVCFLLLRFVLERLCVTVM
Method in brief: as §1

[7] = molecular target: T4, ETV2 (Homo sapiens, UniProt O00321 1-342); settings: protein: recombinant; tags: N-terminal GST; dsDNA, one strand shown
T4 sequence: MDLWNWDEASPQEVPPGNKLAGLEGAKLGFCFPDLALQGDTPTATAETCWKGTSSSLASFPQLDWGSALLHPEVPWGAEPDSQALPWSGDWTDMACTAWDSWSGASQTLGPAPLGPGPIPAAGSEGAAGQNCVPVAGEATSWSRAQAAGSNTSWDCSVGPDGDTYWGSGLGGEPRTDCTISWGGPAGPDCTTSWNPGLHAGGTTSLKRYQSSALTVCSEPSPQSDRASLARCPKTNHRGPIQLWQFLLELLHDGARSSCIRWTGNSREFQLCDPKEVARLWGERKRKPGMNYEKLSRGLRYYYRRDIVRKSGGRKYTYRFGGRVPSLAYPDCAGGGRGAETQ
Method in brief: as §1

[8] = molecular target: T5, ELF3 (Homo sapiens, UniProt P78545 1-371); settings: protein: recombinant; tags: N-terminal GST; dsDNA, one strand shown
T5 sequence: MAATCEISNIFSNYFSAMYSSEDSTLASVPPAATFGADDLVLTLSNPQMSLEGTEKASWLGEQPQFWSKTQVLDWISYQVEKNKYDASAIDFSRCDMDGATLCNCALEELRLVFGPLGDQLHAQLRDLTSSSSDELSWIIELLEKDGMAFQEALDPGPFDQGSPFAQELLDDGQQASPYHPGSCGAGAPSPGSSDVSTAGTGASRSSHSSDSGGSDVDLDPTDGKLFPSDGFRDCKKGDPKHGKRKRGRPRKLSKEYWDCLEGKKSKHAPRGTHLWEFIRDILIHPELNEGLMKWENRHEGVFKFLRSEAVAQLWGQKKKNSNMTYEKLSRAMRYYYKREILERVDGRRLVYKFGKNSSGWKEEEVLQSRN
Method in brief: as §1

[9] = molecular target: CRX (Homo sapiens, UniProt O43186 1-299); settings: protein: recombinant; tags: N-terminal GST; dsDNA, one strand shown
CRX, sequence (O43186 whole entry): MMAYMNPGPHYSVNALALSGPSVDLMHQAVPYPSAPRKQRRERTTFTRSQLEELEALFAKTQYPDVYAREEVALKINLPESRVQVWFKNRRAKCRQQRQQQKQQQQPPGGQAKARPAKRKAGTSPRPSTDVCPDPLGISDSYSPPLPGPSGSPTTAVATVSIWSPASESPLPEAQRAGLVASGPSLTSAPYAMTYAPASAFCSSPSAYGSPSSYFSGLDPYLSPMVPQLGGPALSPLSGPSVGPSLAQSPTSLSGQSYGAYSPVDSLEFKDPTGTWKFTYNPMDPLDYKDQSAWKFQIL
Method in brief: as §1

[10] = molecular target: ETV1 (Homo sapiens, UniProt P50549 1-477); settings: protein: recombinant; tags: N-terminal GST; dsDNA, one strand shown
ETV1, sequence (P50549 whole entry): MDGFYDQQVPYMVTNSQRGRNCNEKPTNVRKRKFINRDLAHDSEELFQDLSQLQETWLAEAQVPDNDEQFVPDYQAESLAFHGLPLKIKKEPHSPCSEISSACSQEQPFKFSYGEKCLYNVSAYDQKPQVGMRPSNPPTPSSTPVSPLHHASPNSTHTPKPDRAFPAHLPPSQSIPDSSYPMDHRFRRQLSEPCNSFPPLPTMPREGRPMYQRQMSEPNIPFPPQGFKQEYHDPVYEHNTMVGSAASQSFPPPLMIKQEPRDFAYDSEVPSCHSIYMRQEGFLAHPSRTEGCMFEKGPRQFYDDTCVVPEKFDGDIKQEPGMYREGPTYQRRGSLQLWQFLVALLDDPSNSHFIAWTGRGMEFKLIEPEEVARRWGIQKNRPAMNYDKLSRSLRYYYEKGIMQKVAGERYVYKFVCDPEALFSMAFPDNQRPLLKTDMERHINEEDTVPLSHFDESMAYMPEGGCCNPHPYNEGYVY
Method in brief: as §1

## TTATCC
[1]
  binding signal: 1.44 fold enrichment (6-mer frequency, TF over GST control)
[2]
  binding signal: 1.45 fold enrichment (6-mer frequency, TF over GST control)
[3]
  binding signal: 2.49 fold enrichment (6-mer frequency, TF over GST control)
[4]
  binding signal: 1.51 fold enrichment (6-mer frequency, TF over GST control)
[5]
  binding signal: 1.33 fold enrichment (6-mer frequency, TF over GST control)
[6]
  binding signal: 1.45 fold enrichment (6-mer frequency, TF over GST control)
[7]
  binding signal: 1.61 fold enrichment (6-mer frequency, TF over GST control)
[8]
  binding signal: 1.41 fold enrichment (6-mer frequency, TF over GST control)
[9]
  binding signal: 3.97 fold enrichment (6-mer frequency, TF over GST control)
[10]
  binding signal: 1.27 fold enrichment (6-mer frequency, TF over GST control)
